biological target: TSC22D2; assay: pooled miR-30 sensor sort-seq; sequence = guide strand; details: shRNA
Note: reference of the scale not given here.

Sequence | sensor-assay potency score (higher = more potent)
TAGTATCGTCGACTTGCCCGAC | -0.774
TTCTCTTACTGCATACATCAAA | -0.826
AAAACTTCCACTTCTTCTCTTA | 0.265
TCAACAGGAATAGCTATGCTGA | -0.503
TAGTATTCCATACACGTCCATC | -1.07
TATTCCATACACGTCCATCGGC | -0.556
TTTAACAGTGCATTTTCTCGTT | 0.0173
TCTTCTAGTATCGTCGACTTGC | 0.0712
TTAACAGTGCATTTTCTCGTTC | -0.691
TTTTCTTCTAGTATCGTCGACT | -0.0154
TAGCTGTGACACAGCAGTCAAG | -1.48
TAAAACTTCCACTTCTTCTCTT | 0.683

biological target: TSC22D3; assay: as above; details: shRNA

Sequence | sensor-assay potency score (higher = more potent)
ATGCTGTTGAGCTTGTCGGTAT | -1.17
TCGTTGATCAGGTAGCAGGGGT | -0.312
TCTCTCACAGCATACATCAGAT | -0.863
ATGGTCTGGTCGATGTTGCGGT | -0.997
TTGTTGTCTATGGCCACCACGC | -1.5
TTGTTGTTCTCCCCGCTGCTGC | -1.15
TTGTCTATGGCCACCACGCTGG | -0.721
TATGCTGTTGAGCTTGTCGGTA | -0.561
TTATGCTGTTGAGCTTGTCGGT | -0.79
TTCTTCATAGGAACAGTCGTTG | -0.524
ATTGAGGTTCTCAAAGACCAGC | -1.14
TTCGATCTTGTTGTCTATGGCC | 0.125
TTCTTCACCAGATCCATGGCCT | 0.0668
TTGCCAGGGTCTTCAACAGGGT | -0.965
TTCTTCTCCACCAGCTCTCGGA | -1.12
TGTTCTCACGCTCTAGCTGGGA | -0.875
TAGGACATCTCTTGGCACCAGC | -0.981
TCGATCTTGTTGTCTATGGCCA | -0.64
TTCAGGGCTCAGACAGGACTGG | -0.708
TAGCTGGGAGTTCTTCTCCACC | -1.58
TTGAGCTTGTCGGTATTGAGGT | -0.00573
TGAGCTTGTCGGTATTGAGGTT | -0.394
AACTTCTCCAGCTGCTCTGGGC | -1.22
TTGTCGGTATTGAGGTTCTCAA | -1.48

biological target: TSEN34; assay: as above; details: shRNA

Sequence | sensor-assay potency score (higher = more potent)
ATCACTGGTCTCATCCTCTTTG | -0.941
TCTGTAGATACTGTAGCGCAGC | -0.735
TCTTTAGACTGGACACGCCAGT | -1.04

— the OligoGym collection
